TDP1 inh – qHTS Assay for Inhibitors of Tyrosyl-DNA Phosphodiesterase (TDP1). Tyrosyl-DNA phosphodiesterase 1 (Homo sapiens), Q9NUW8. recombinant TDP1, AlphaScreen DNA substrate cleavage. Potency, µM (highest dose often 130 µM), for inactives: at the highest dose activity change, negative = inhibition, most hits filed as inhibitors. 350,000 tested, 0.28% active; also: potency is read from the fitted curve at half-maximal effect; nearly all actives have a fitted effect of over 40% in size
Target sequence (Q9NUW8 whole entry, looked up): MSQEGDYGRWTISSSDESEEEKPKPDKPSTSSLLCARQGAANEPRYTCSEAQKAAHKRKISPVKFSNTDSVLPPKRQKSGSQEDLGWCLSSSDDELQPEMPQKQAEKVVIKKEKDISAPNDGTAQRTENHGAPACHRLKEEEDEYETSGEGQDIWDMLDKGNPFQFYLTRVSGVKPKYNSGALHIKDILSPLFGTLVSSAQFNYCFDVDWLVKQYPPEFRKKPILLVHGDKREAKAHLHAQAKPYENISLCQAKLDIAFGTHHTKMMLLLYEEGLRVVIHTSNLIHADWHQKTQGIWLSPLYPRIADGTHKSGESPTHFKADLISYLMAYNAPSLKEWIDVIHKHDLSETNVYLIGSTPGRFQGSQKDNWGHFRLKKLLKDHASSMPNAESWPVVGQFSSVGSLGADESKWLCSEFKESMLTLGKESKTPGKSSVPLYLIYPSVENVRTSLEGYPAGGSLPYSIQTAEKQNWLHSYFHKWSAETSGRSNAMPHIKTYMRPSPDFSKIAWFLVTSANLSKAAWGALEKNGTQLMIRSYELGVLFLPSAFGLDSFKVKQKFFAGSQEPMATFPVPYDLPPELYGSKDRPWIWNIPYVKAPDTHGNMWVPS
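Tdp1 1 nM final; 15 min RT w/ cpd; substrate 15 nM, 5 min; beads 10 ug/ml, 10 min; AlphaScreen read. Neg ctrl: no enzyme.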
TDP1 cell CPT – qHTS for Inhibitors of human tyrosyl-DNA phosphodiesterase 1 (TDP1): qHTS in cells in presence of CPT; 420,000 tested, 12% active; chicken DT40 Tdp1-/-;hTDP1 cells + 20 nM CPT, ATP luminescence, 48 h; Potency, µM (doses to about 46.2 µM), for the others: at the highest dose activity change, negative = growth inhibition, actives largely listed as inhibitors; AID 686979, 2013; also: potency is read from the fitted curve at half-maximal effect; nearly all actives have a fitted effect of over 55% in size
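Chicken DT40 Tdp1-/- cells stably complemented with human TDP1 were seeded at 400 cells/well in medium containing 20 nM camptothecin, exposed to pin-transferred compounds, and grown at 37 °C for at least 48 hr. Viability was read as ATP luminescence.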
IL-1B inflam inh – qHTS for Inhibitors of Inflammasome Signaling: IL-1-beta AlphaLISA Primary Screen; 360,000 tested, 4.7% active; THP-1 LPS/ATP IL-1B secretion, AlphaLISA, 16 h; stronger effect = lower value; activity change, % at 57.5 µM; in the data active = activity change below about -50%; inconclusive = mostly about -30% to -49%
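Secreted IL-1B measured by AlphaLISA bead assay after 16 h compound exposure of THP-1 cells; compounds (final up to 57.5 uM) added 1 h before LPS (250 ng/mL) and ATP (1.25 mM) stimulation; lower signal means less secretion.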
DT40 TDP1 no CPT – qHTS for Inhibitors of human tyrosyl-DNA phosphodiesterase 1 (TDP1): qHTS in cells in absence of CPT. DT40 Tdp1-/- hTDP1 cells, no CPT, ATP luminescence, 48 h. Potency, µM (top dose mostly 46.2 µM), for inactives: at the top dose activity change, negative = growth inhibition, most hits filed as inhibitors. 420,000 tested, 15% active; also: potency is read from the fitted curve at half-maximal effect; nearly all actives have a fitted effect of over 55% in size
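Chicken DT40 Tdp1-/- cells stably complemented with human TDP1 were seeded at 400 cells/well with DMSO in place of 20 nM camptothecin. After compound pinning, cells grew at least 48 hr at 37 °C; viability read by CellTiter-Glo luminescence.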
ELG1 repair inh – qHTS screen for small molecules that inhibit ELG1-dependent DNA repair in human embryonic kidney (HEK293T) cells expressing luciferase-tagged ELG1; HEK293T ELG1-luciferase reporter, luminescence, 16 h; DNA damage induced by 5-fluorouridine; Potency, µM (top dose mostly 46.1 µM), without a hit: at the top dose activity change, negative = inhibition, hits mostly inhibitors; 330,000 tested, 2.3% active; AID 504467, 2011; also: potency is read from the fitted curve at half-maximal effect; nearly all actives have a fitted effect of over 55% in size
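Quantitative HTS, concentration-response format. 2,000 cells/well co-treated with 5-fluorouridine and compound, 16 hr in 5% CO2 at 37 °C; ONE-Glo luminescence read after 30 min.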
Giardia kill – Small Molecules that selectively kill Giardia lamblia: qHTS. Giardia lamblia trophozoite viability. activity change, % at 7.66 µM, hits read low. 340,000 tested, 0.15% active. AID 540267, 2011; in the data active = activity change below about -80%; inconclusive = between about -30% and that limit;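 also: parasites exposed to compound for two days anaerobically before the ATP read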
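Killing of trophozoites was scored by loss of ATP luminescence after a 48 hrs anaerobic exposure to compounds at 37 deg C, using 100 cells per well.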
The depositor's hits bear a star; ? = inconclusive; . = no result shown; [ ] = another dose, or the depositor's remark. Shown are actives, neighbours in structure and some others; about 19% of the full set was active somewhere. Unless noted, calls follow the shape of the dose curve; as a rule, active = well fitted curve in the direction sought with a large enough effect; inconclusive = small, poorly fitted or top-dose-only effect, or another doubt; inactive = no such curve, though single readings can be large; an effect the other way counts as inactive or inconclusive. % is scaled to controls: 0 for no effect and ±100 for the full control effect.

SMILES | TDP1 inh | TDP1 cell CPT | IL-1B inflam inh | DT40 TDP1 no CPT | ELG1 repair inh | Giardia kill
CCOC(=O)c1c(C)oc2c1c(/C=N/c1ccccn1)c(O)c1ccccc12 | -0.2% | ? | . | ? | . | -6.5
CC(C)OCCCN1C(=O)c2[nH]nc(-c3ccccc3O)c2C1c1ccccc1F (stereo not given) | 7.4% | 13µM* | . | 13µM* | . | .
CCOC(=O)N1CCc2c(sc(NC(=O)Cc3ccccc3)c2C(=O)c2ccc(OC)cc2)C1 | 8.2% | ? | -6.6 | 25.9µM* | ? | -2.7
O=C(C[C@@H]1C/C=C\C[C@H](NC(=O)OCC2c3ccccc3-c3ccccc32)C(=O)OC[C@H]2CCCN2C1=O)N[C@H](CO)Cc1ccccc1 | -0.8% | 4.61µM* | -16.5 | 5.17µM* | ? | ?
CC1(c2nnnn2Cc2ccccc2)CCC(=O)N1CCc1ccccc1F (stereo not given) | . | -21.3% | -20.3 | -11.7% | . | .
COCCNc1ncnc2ccc(-c3cccc(OC)c3)cc12 | . | ? | . | 23.1µM* | . | .
O=C(NC1CCCc2c1cnn2-c1cc(F)cc(F)c1)c1ccccn1 (stereo not given) | . | ? | -16.1 | -21.0% | . | -7.0
O=c1oc2ccccc2cc1-c1nc(-c2cccs2)no1 | -4.7% | -27.2% | . | -24.3% | . | .
O=C(Nc1ccccc1Oc1ccccc1)[C@@H]1O[C@H](CO)[C@H](O)[C@H](O)[C@H]1O | . | -2.8% | 18.2 | -3.4% | . | .
C/C(=N\NC(=O)c1ccccc1O)c1ccc(Br)s1 | -1.4% | 14.6µM* | -9.6 | ? | ? | 2.5
CCCCOCCCNC(=S)Nc1ccc(S(=O)(=O)N2CCOCC2)cc1 | . | ? | 0.0 | ? | ? | -0.4
O=C(Cc1ccc(Cl)cc1)NNC(=O)c1ccco1 | -2.1% | 6.9% | 23.8 | 28.3% | 27.8% | ?
Cc1c(C(=O)N2CCN(Cc3ccccc3)CC2)oc2c1C(=O)CC(C)(C)C2 | 8.7% | ? | 23.7 | ? | 10.5% | 6.1
CC1=C(C(=O)OC(C)C)C(c2cccs2)C(C(=O)OC(C)C)=C(C)N1 | 2.7% | ? | -72.5* | 11.6µM* | -30.1% | -4.0
Cc1ccc(NC(=O)Cn2c(=O)c(C(F)(F)F)nc3ccccc32)c(C)c1 | 2.6% | -26.3% | . | -15.7% | . | .
Oc1[nH]c2ccccc2c1N=Nc1ccccn1 | . | 0.4% | -3.3 | -1.6% | . | 8.0
COc1ccc(NC(=O)Nc2cc(C)ccc2OC)cc1 | -4.1% | -17.0% | -16.3 | -16.8% | ? | -2.4
COc1ccccc1-c1noc(-c2cc(OC)c(OC)c(OC)c2)n1 | -2.8%[56.1 µM] | ? | -22.2 | 23.1µM* | 11.6µM* | -2.4
CSc1ccc(CN(C)C(=O)c2cc(S(=O)(=O)NCc3ccccc3)ccc2C)cc1 | . | ? | ? | 20.6µM* | ? | 4.9
Cc1nccc(-c2ccc(-n3cnc4ccccc43)cc2)n1 | 4.7% | ? | -22.7 | ? | 10.3µM* | 5.8
CC(C)=CCC[C@](C)(O[C@@H]1O[C@H](CO)[C@@H](O)[C@H](O)[C@H]1O)[C@H]1CC[C@]2(C)[C@@H]1[C@H](O)C[C@@H]1[C@@]3(C)CC[C@H](O[C@@H]4O[C@H](CO)[C@@H](O)[C@H](O)[C@H]4O[C@@H]4O[C@H](CO)[C@@H](O)[C@H](O)[C@H]4O)C(C)(C)[C@@H]3[C@@H](O)C[C@]12C | 1.0% | . | . | . | . | .
COc1cc(NC(=O)c2cc(-c3cccc(O)c3)on2)cc(OC)c1OC | 2.5% | ? | 5.0 | 13µM* | ? | 25.7
COc1cc(-c2nc(-c3ccc4c(c3)-c3ccccc3S4(=O)=O)c(-c3ccccc3)[nH]2)cc(OC)c1OC | 7.0% | 18.4µM* | -4.9 | 7.31µM* | 2.59µM* | -16.2
CCN1CCN(Cc2ccc(NC(=O)c3cc(NC(=O)c4ccc5n[nH]nc5c4)cc(OC)c3)cc2C(F)(F)F)CC1 | 6.2% | 11.9% | 2.5 | -7.2% | 4.5% | -6.1
CCCCCC(=O)N1CCCC(c2nc(-c3ccc(OC)cc3)no2)C1 (stereo not given) | -5.9% | ? | ? | 23.1µM* | ? | -3.3
